Results on 38 compounds are retold here after the supplement of paper PMC10121225.

Structures can show the parent of a compound that is named as a salt.
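Also: immunostained co-cultures imaged by high-content microscopy, Z-score per plate against mean and SD of 0.1% DMSO wells, compounds added on differentiation day 18, analysed day 21.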

This assay deals with hN + hpA co-culture (H1 iNGN2 human neurons + human primary astrocytes). The assay can be described thus: presynaptic density (SYNAPSIN1 puncta per MAP2 neurite area), Z-score vs DMSO controls; higher = more presynaptic puncta (synapse-promoting). To be noted: 3 µM; 72 h.
On to `C[C@@H]1CCN(C(=O)CC#N)C[C@@H]1N(C)c1ncnc2[nH]ccc12`, for which the “presynaptic density (Z-score)” value is -0.892.

As for `CC(C)(C)c1cc(/C=C(\C#N)C(N)=S)cc(C(C)(C)C)c1O` [Tyrphostin AG 879], the “presynaptic density (Z-score)” value is -0.121.

Regarding `C[S+]([O-])c1ccc(-c2nc(-c3ccc(F)cc3)c(-c3ccncc3)[nH]2)cc1` (stereo not drawn), the “presynaptic density (Z-score)” value is -1.11.

For `Cc1cc(NC(=O)Nc2ccc(N(C)C)cc2)c2cc(F)cc(F)c2n1`, the “presynaptic density (Z-score)” value came out at 0.301.

On to `CCN1CCCC1CNC(=O)c1cc(S(N)(=O)=O)ccc1OC` (single isomer, unassigned; (-)) [(-)-Sulpiride], for which the “presynaptic density (Z-score)” value was -1.09.

As for `C[C@]1(c2nc3c(C(N)=O)cccc3[nH]2)CCCN1` [Veliparib (ABT-888)], the “presynaptic density (Z-score)” value turned out to be 0.43.

As for `CC(C)NCC(O)COc1ccc(COCCOC(C)C)cc1` (racemic), the “presynaptic density (Z-score)” value was -0.749.

As to `CC(C)(Cc1ccc2ccccc2c1)NC[C@@H](O)COc1cccc(Cl)c1C#N`, the “presynaptic density (Z-score)” value was -2.26.

In the case of `O=C(c1ccc(Nc2nccc(-c3cc4ccccc4s3)n2)cc1)N1CCC(N2CCCC2)CC1`, the “presynaptic density (Z-score)” value is 0.27.

Turning to `S=C=Nc1cccc(NC(=S)NCCCCNC(=S)Nc2cccc(N=C=S)c2)c1`, the “presynaptic density (Z-score)” value stood at 0.95.

In the case of `COc1cc2c(cc1OC)CN(CCc1ccc(NC(=O)c3cc(OC)c(OC)cc3NC(=O)c3cnc4ccccc4c3)cc1)CC2` [Tariquidar], the “presynaptic density (Z-score)” value is -0.47.

For `CCn1c(=O)c2c(nc(/C=C/c3ccc(OC)c(OC)c3)n2C)n(CC)c1=O` [Istradefylline], the “presynaptic density (Z-score)” value was -0.775.

`COc1cc(Nc2ncc(F)c(Nc3ccc4c(n3)N(COP(=O)(O)O)C(=O)C(C)(C)O4)n2)cc(OC)c1OC` [Fostamatinib (R788)]: the “presynaptic density (Z-score)” value amounted to 0.149.

`O=C(NC(Cc1cc(=O)[nH]c2ccccc12)C(=O)O)c1ccc(Cl)cc1` (stereo not drawn): the “presynaptic density (Z-score)” value is -0.611.

Consider `COc1ccc(-c2nc3cc(C4=NNC(=O)CC4C)ccc3[nH]2)cc1` (stereo not drawn) [Pimobendan], for which the “presynaptic density (Z-score)” value is -0.704.

Turning to `COc1ccc(C2CNC(=O)C2)cc1OC1CCCC1` (stereo not drawn) [Rolipram], the “presynaptic density (Z-score)” value was -0.353.

With `COc1cc(CCc2cc(NC(=O)c3ccc(N4CC(C)NC(C)C4)cc3)n[nH]2)cc(OC)c1` (stereo not drawn), the “presynaptic density (Z-score)” value is -0.132.

For `C=CC(=O)N1CCC[C@@H](n2nc(-c3ccc(Oc4ccccc4)cc3)c3c(N)ncnc32)C1`, the “presynaptic density (Z-score)” value is -0.341.

On to `O=C(O)Cc1cccc(OCCCN(Cc2cccc(C(F)(F)F)c2Cl)CC(c2ccccc2)c2ccccc2)c1`, for which the “presynaptic density (Z-score)” value is -1.54.

Regarding `CCCCN1CCCCC1C(=O)Nc1c(C)cccc1C` (stereo not drawn) [Bupivacaine HCl], the “presynaptic density (Z-score)” value is -0.239.

For `O=C1c2ccccc2-c2n[nH]c3cccc1c23` [Anthra[1-9-cd]pyrazol-6(2H)-one], the “presynaptic density (Z-score)” value came out at 0.183.

For `CCN(CC)CC(=O)Nc1c(C)cccc1C`, the “presynaptic density (Z-score)” value was determined as 0.846.

As for `C=CC(=O)Nc1cccc(Oc2nc(Nc3ccc(N4CCN(C)CC4)cc3OC)ncc2Cl)c1`, the “presynaptic density (Z-score)” value is -0.275.

Turning to `CC(C)(C)c1cc(C(C)(C)C)c(NC(=O)c2c[nH]c3ccccc3c2=O)cc1O` [Ivacaftor (VX-770)], the “presynaptic density (Z-score)” value was 0.324.

With `CCCC(=O)Nc1cccc(NC(=O)c2ccccc2Br)c1`, the “presynaptic density (Z-score)” value was -0.374.

In the case of `O=C(Nc1ccncc1)c1cc([N+](=O)[O-])ccc1Cl` [2-Chloro-5-nitro-N-4-pyridinylbenzamide], the “presynaptic density (Z-score)” value worked out at 0.702.

Consider `Cc1nn(-c2ccccc2)c(C)c1C=NN1CCN(Cc2ccccc2)CC1`, for which the “presynaptic density (Z-score)” value is -0.2.

In the case of `Cc1nc(C(=O)NCC(=O)O)c(O)c2ccc(Oc3ccccc3)cc12`, the “presynaptic density (Z-score)” value stood at 0.792.

For the compound `CCCCCCCCCCCC1=C(O)C(=O)C=C(O)C1=O`, the “presynaptic density (Z-score)” value is -0.826.

Turning to `Cc1cc(C(C)(C)C)c(O)c(C)c1CC1=NCCN1` [Oxymetazoline HCl], the “presynaptic density (Z-score)” value was -0.235.

For the compound `CC(C)C[C@H](NC(=O)CNC(=O)c1cc(Cl)ccc1Cl)B(O)O`, the “presynaptic density (Z-score)” value was -3.07.

Take `CC(=O)O[C@]1(C(C)=O)CC[C@H]2[C@@H]3C=C(Cl)C4=CC(=O)[C@@H]5C[C@@H]5[C@]4(C)[C@H]3CC[C@@]21C` [Cyproterone acetate]: the “presynaptic density (Z-score)” value is -0.989.

For `CCOC(=O)C1=C(COCCN)NC(C)=C(C(=O)OC)C1c1ccccc1Cl` (stereo not drawn), the “presynaptic density (Z-score)” value was -1.97.

As to `NS(=O)(=O)C#Cc1ccccc1` [2-Phenylethynesulfonamide], the “presynaptic density (Z-score)” value came out at 0.148.

Take `COc1ccccc1OCCNCC(O)COc1cccc2[nH]c3ccccc3c12` (stereo not drawn): the “presynaptic density (Z-score)” value is -1.2.

For the compound `C[C@H](CS)C(=O)N1CCC[C@H]1C(=O)O` [Captopril], the “presynaptic density (Z-score)” value was -1.61.

With `CCCc1nc2c(C)cc(-c3nc4ccccc4n3C)cc2n1Cc1ccc(-c2ccccc2C(=O)O)cc1`, the “presynaptic density (Z-score)” value was -0.154.

In the case of `NC1(Cc2ccc(Cl)cc2)CCN(c2ncnc3[nH]ccc23)CC1`, the “presynaptic density (Z-score)” value is -0.622.
